From PubChem BioAssay AID463173 (ICCB-Longwood Screening Facility, Harvard Medical School, 2010)
About 1,700 (3.3%) of roughly 52,000 compounds were called active. Rule as the data show it: active = survival mostly below about 52% (no sharp cut-off); inactive = mostly above about 56%. This excerpt belongs to a sample that is enriched for actives.

Tested on: Wild type
Experiment: S. aureus survival, RN4220 and DeltatarO strains – OD600, teichoic acid synthesis inhibitors, primary screen (AID 463173)
Details: S. aureus RN4220 wild type/DeltatarO growth, OD600, 18 h, active compounds read low, screened at 18.75 µg/mL (by protocol)

Structure (SMILES)	survival
Cc1ccc(F)cc1NC(=O)CCc1c(C)nn(-c2ccc(N3CCOCC3)nn2)c1C	113% (inactive)
CCOC(=O)c1c(-c2ccccc2)oc2ccc(NS(=O)(=O)c3ccc(C)cc3)cc12	28% (inactive)
CCn1cc(S(=O)(=O)c2ccccc2)c(=O)c2cc(F)c(F)cc21	82% (inactive)
O=C(Nc1ccccn1)c1ccccc1O	110% (inactive)
Cc1ccccc1C(=O)N(Cc1nc(-c2ccc(Cl)cc2)no1)C(C)C	86% (inactive)
CC1(C)OC(c2ccccc2)CC1=O (stereo unspecified)	98% (inactive)
CCc1ccc(NC(=O)CSc2nc(C)c(C(=O)Nc3ccccc3)c(-c3ccc(OC)c(OC)c3)c2C#N)cc1	85% (inactive)
COCCNC(=O)Cn1cc(/C=C(\C#N)C(N)=O)c2ccccc21	114% (inactive)
Oc1ccc(Br)cc1C=Nc1cccc(-c2nc3ccccc3o2)c1	111% (inactive)
COc1ccc2c(c1)c1c(c(=O)n(CCc3ccccc3)c(=O)n1Cc1ccc(F)cc1)n2C	1% (active)
CCOc1ccc(-c2nnc(SCC(=O)c3ccc(F)cc3)n2-c2ccccc2)cc1	153% (inactive)
CC(=O)N1CCC(N(Cc2ccc(C)o2)C(=O)Nc2ccccc2F)CC1	85% (inactive)
CCOC(=O)c1cccc(NC(=O)N2Cc3ccccc3Oc3ncccc32)c1	81% (inactive)
OCCN(CCO)c1ncnc2c1cnn2-c1ccc(F)cc1	1% (active)
Cc1cc(C(=O)Nc2cccc(C)c2C)c2c(C)nn(-c3cccc(F)c3)c2n1	73% (inactive)
Fc1ccc(-n2nc(-c3ccccc3)c3cnc4ccccc4c32)cc1Cl	138% (inactive)
Cc1nn(S(=O)(=O)c2ccc(F)cc2)c(C)c1S(=O)(=O)N1CCCCC1	71% (inactive)
Cc1cc(N2CCN(C)CC2)nc2ccc(NC(=O)c3ccc(C(C)(C)C)cc3)cc12	-20% (active)
Cc1nccn1S(=O)(=O)c1c(C(C)C)cc(C(C)C)cc1C(C)C	119% (inactive)
O=C(N/N=C1/SCC(=O)N1Cc1ccco1)c1ccccc1F	97% (inactive)
CCc1ccc(NC(=O)c2ccc3c(c2)nnn3CC)cc1	-6% (active)

Structure (SMILES)	survival
Cc1cc(OCC(O)CN2CCN(c3cccc(Cl)c3)CC2)ccc1Cl (stereo unspecified)	0% (active)
CCCOC(=O)c1ccc(Nc2nc3ccccc3nc2-n2nc(C)cc2C)cc1	32% (inactive)
Cc1ccc(-c2cn3c(n2)sc2cc(C(=O)NCCC4=CCCCC4)ccc23)c(C)c1	100% (inactive)
CCC1CN(C(=O)N2CCC(C(=O)NCCCc3ccccc3)CC2)c2cc(C)ccc2O1 (stereo unspecified)	79% (inactive)
CCOc1ccccc1N(C)C(=O)c1cc2c(s1)-c1ccccc1OC2	13% (active)
Cc1cccc(OCC(=O)Nc2c(C(=O)N3CCN(c4ccccc4)CC3)oc3ccccc23)c1	86% (inactive)
O=C(COC(=O)c1cccc(NC(=O)c2ccc(Br)cc2)c1)c1ccc(Cl)cc1	93% (inactive)
COc1ccc(C(=O)Nc2cc(-c3nc4ccccc4s3)ccc2OC)cc1	5% (active)
Nc1ccc2c(c1)ncn2CCO	115% (inactive)
CCOc1ccc(S(=O)(=O)Nc2cccc(-c3ccc(OCC)nn3)c2)cc1	71% (inactive)
O=C(Nc1ccc(Cl)cc1C(F)(F)F)c1cc(S(=O)(=O)NCc2ccccc2)ccc1F	134% (inactive)
Cc1cccc(N2CCN(S(=O)(=O)c3ccc4c(c3)CCCN4C(=O)C3CCC3)CC2)c1C	86% (inactive)
Cc1ccc(C(=O)CSc2nnc(-c3ccccc3)n2-c2ccccc2)cc1	79% (inactive)
NCC(O)CN1CCN(Cc2ccccc2)CC1 (stereo unspecified)	105% (inactive)
CCCC(=O)Nc1cccc(-c2nc3ncccc3o2)c1	88% (inactive)
Cc1cc(C)cc(N2CC(c3nc(-c4cccc(Cl)c4)no3)CC2=O)c1 (stereo unspecified)	32% (inactive)
O=C(CC1(O)C(=O)N(CCc2ccccc2)c2ccc(Br)cc21)c1ccccc1O (stereo unspecified)	6% (active)
Cc1ccc2c(c1)NC(=O)C(CC(=O)Nc1cc(Cl)ccc1C)O2 (stereo unspecified)	77% (inactive)
Cc1ccc(N2C(=O)CS(=O)(=O)C23C(=O)N(Cc2cccc(F)c2)c2ccccc23)cc1Cl (stereo unspecified)	75% (inactive)
CCOc1ccc(-c2nnc(SCC(=O)NCc3ccccc3Cl)o2)cc1	85% (inactive)
COc1ccccc1NC(=O)CSc1ncc(CO)n1Cc1ccc(F)cc1	121% (inactive)

Structure (SMILES)	survival
Oc1c(C(c2ccccc2)N2CCN(Cc3ccccc3)CC2)sc2nc(-c3ccco3)nn12 (stereo unspecified)	10% (active)
COc1ccc(-c2nn3c(-c4ccccc4C)nnc3c3ccccc23)cc1	-3% (active)
Cc1ccccc1C(=O)Nc1sc2c(c1C(=O)N1CCC(C)CC1)CCC(C)C2 (stereo unspecified)	0% (active)
O=C(CSc1nnc(-c2ccccc2)c(-c2ccccc2)n1)Nc1ccccc1Cl	70% (inactive)
Cc1ccc2cccc(NC(=O)c3cccc4c(Cl)cccc34)c2n1	69% (inactive)
Cc1ccc(C)c(N2CCN(Cc3nnc(-c4ccccc4)o3)CC2)c1	87% (inactive)
COc1ccc(-c2nc(CSCC(=O)N3CCN(c4cc(Cl)ccc4C)CC3)c(C)o2)cc1	-1% (active)
N#Cc1c(-n2ncnc2-c2ccccc2Cl)sc2c1CCCCC2	38% (inactive)
O=c1c2sc3ccccc3c2n(Cc2cccc(Cl)c2)c(=O)n1Cc1ccco1	68% (inactive)
COc1ccc2ncc3c(-c4ccccc4)nn(-c4ccc(C)c(C)c4)c3c2c1	0% (active)
CCOc1cc(C(=O)Nc2cccc3cccnc23)cc(OCC)c1OCC	23% (inactive)
CCOC(=O)C1CCCN(C(=O)c2nn(-c3ccc(OC)cc3)c(=O)c3c2c2ccccc2n3C)C1 (stereo unspecified)	125% (inactive)
O=C(C1CCN(c2nc3ccccc3[nH]2)CC1)N1CCN(c2ccccc2)CC1	85% (inactive)
CC(C)c1nnc(NC(=O)c2nc(SCc3ccc(F)cc3)ncc2Cl)s1	58% (inactive)
Cc1cccn2c(=O)c3cc(C(=O)NCC(C)C)sc3nc12	80% (inactive)
COc1ccc(CNC(=O)CSc2nc(-c3ccc(OC)c(OC)c3)cc(C(F)(F)F)n2)cc1	83% (inactive)
COc1ccc(-c2cccc(NS(=O)(=O)c3cc(C(F)(F)F)ccc3Cl)c2)nn1	59% (inactive)
COC(=O)c1scc(-c2ccc(C)cc2)c1S(=O)(=O)N1CCN(c2ccc(OC)cc2)CC1	75% (inactive)
COC(=O)C(CCSC)NC(=O)Cn1ncc2c([nH]c3ccccc32)c1=O (stereo unspecified)	47% (inactive)
